The list is not random: actives were taken first. Their share in the collection is about 19%.
TDP1 cell noCPT: qHTS for Inhibitors of human tyrosyl-DNA phosphodiesterase 1 (TDP1): qHTS in cells in absence of CPT; DT40 Tdp1-/- hTDP1 cells, no CPT, ATP luminescence, 48 h; Potency, µM (titrated, usually from 46.2 µM), most hits filed as inhibitors; 420,000 compounds, 15% hits; AID 686978, 2013; also: nearly all actives have a fitted effect of over 55% in size
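Cells were dispensed at 400 per well, compounds added by pin tool, plates incubated ≥48 hr at 37 °C, then CellTiter-Glo added for 30 min at room temperature before luminescence reading. Line: DT40 Tdp1-/- complemented with hTDP1; camptothecin omitted.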
S-ASM inh: inhibitors of human secretory acid sphingomyelinase; P17405; placental ASM, HMU-PC fluorogenic substrate, 60 min; Potency, µM (highest dose often 57.5 µM), most hits filed as inhibitors; 340,000 compounds, 0.006% hits; AID 504937
Target sequence (P17405 47-631 limits assumed): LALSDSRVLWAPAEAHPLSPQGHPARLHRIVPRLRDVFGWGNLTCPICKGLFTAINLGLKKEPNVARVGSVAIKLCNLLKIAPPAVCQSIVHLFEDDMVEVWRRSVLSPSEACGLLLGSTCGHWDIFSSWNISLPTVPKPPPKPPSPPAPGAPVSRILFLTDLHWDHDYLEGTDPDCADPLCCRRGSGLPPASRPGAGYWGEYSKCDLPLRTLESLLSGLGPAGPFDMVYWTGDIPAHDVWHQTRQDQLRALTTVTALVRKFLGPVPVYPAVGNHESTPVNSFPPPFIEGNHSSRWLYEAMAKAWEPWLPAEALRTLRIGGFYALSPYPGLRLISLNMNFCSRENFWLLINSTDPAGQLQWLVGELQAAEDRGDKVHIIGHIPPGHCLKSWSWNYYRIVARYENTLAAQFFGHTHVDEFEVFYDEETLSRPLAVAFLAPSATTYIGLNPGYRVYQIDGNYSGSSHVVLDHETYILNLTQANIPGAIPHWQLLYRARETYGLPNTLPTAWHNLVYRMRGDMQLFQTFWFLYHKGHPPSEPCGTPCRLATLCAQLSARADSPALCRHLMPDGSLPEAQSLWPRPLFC
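Steps: dispense placental human ASM, pin compound, wait 10 min at room temperature, add HMU-PC0 substrate at 9 uM final, incubate 60 min at 37 °C, add stop solution raising pH to 10, read fluorescence.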
TGFb SMAD3 inh: TGF-b pathway inhibition | HepG2 CAGA-GFP TGF-b/SMAD3 reporter, GFP fluorescence, 18 h; TGF-beta stimulated, 500 pg/mL final | Potency, µM (series often up to 46.1 µM), most hits filed as inhibitors | 410,000 compounds, 1.2% hits | AID 588855; also: nearly all actives have a fitted effect of over 65% in size
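TGF-beta reporter screen: HEPG2 CAGA-GFP, 1% FBS, 500 pg/mL TGF-beta final, 18 h; per-cell GFP summed per well; curves fitted and categorized by class.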
IL-1B inflam inh: inflammasome signaling inhibition, IL-1 beta readout; THP-1 LPS/ATP IL-1B secretion, AlphaLISA, 16 h; active compounds read low; activity change, % at 57.5 µM; 360,000 compounds, 4.7% hits; AID 743279; in the data active = activity change below about -50%; inconclusive = mostly about -30% to -49%
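Secreted IL-1B measured by AlphaLISA bead assay after 16 h compound exposure of THP-1 cells; compounds (final up to 57.5 uM) added 1 h before LPS (250 ng/mL) and ATP (1.25 mM) stimulation; lower signal means less secretion.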
TDP1 cell CPT: DT40-hTDP1 cell growth loss with CPT; chicken DT40 Tdp1-/-;hTDP1 cells + 20 nM CPT, ATP luminescence, 48 h; Potency, µM (series often up to 46.2 µM), actives largely listed as inhibitors; 420,000 compounds, 12% hits; also: nearly all actives have a fitted effect of over 55% in size
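Chicken DT40 Tdp1-/- cells complemented with human TDP1, 400 cells/well, exposed to compounds plus 20 nM camptothecin for at least 48 h at 37 C; viability read as ATP content by CellTiter-Glo luminescence.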
HepG2 viability: kills HepG2 cells in TGF-b inhibitor counter-screen | HepG2 CAGA-GFP viability, ATP luminescence, 18 h | Potency, µM (highest dose often 46.1 µM), usual class: cytotoxic | 410,000 compounds, 0.76% hits
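HepG2 CAGA-GFP cells (1000/well, DMEM with 1% FBS) received compound, then TGF-beta at 500 pg/mL final, and were incubated 18 hours at 37 degrees C. Viability was read by CellTiter-Glo luminescence. Media-only wells were set as complete cell-killing and DMSO as no toxicity.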
Numbers stand for hits; 0 = inactive; ? = inconclusive; - = no result given; [ ] = another dose, or the depositor's remark. Unless noted, calls follow the shape of the dose curve; as a rule, active = well fitted curve in the direction sought with a large enough effect; inconclusive = small, poorly fitted or top-dose-only effect, or another doubt; inactive = no such curve, though single readings can be large; an effect the other way counts as inactive or inconclusive.

SMILES	TDP1 cell noCPT	S-ASM inh	TGFb SMAD3 inh	IL-1B inflam inh	TDP1 cell CPT	HepG2 viability
O=Cc1cc2ccccc2nc1SCc1ccc(Cl)c(Cl)c1	0.92µM	0	0	0	1µM	0
COc1ccc(/C=N/OCC(=O)Nc2nc3ccccc3s2)cc1OC	?	0	?	-50	?	0
CC(C)NC(=O)c1sc2ncccc2c1-n1cccc1	2.6µM	-	0	-	?	0
Cn1c(=O)[nH]c(=O)c2c1nc(CN1CCN(c3cccc(Cl)c3)CC1)n2CCc1ccccc1	?	0	?	0	?	0
CCOc1ccc(C(=O)N2CCN(c3cccc(C)c3C)CC2)cc1	0	0	0	0	?	0
CCN(CC)CCNC(=O)c1cc(-c2ccc(Br)s2)nc2ccccc12	18µM	0	?	?	18µM	0
CCc1nc2c(OCCC3CCCCC3)cccn2c1N(C=O)Cc1ccc(OC)cc1	?	-	?	0	?	20µM
COc1ccccc1CN(Cc1ccco1)c1cnc(S(C)(=O)=O)nc1C(=O)Nc1ccccc1Cl	?	-	0	-	?	0
O=C(O)c1cc(-c2ccc3c(c2)OCO3)nc2ccccc12	0	0	0	0	?	0
Cc1cc(C)c(NC(=O)CN(C)CC(=O)N(C)CC(=O)Nc2c(Cl)cccc2Cl)c(C)c1	0	0	0	0	0	0
O=C(Nc1ccncc1)c1cc(C2CCCCN2C(=O)CCCc2ccccc2)on1 (configuration not stated)	14.6µM	-	0	0	16.4µM	0
COC(=O)c1c(N)n(-c2ccc(OC)c(OC)c2)c2nc3ccccc3nc12	9.2µM	-	0	-	5.8µM	0
CCCCNc1c2c3c(cccc3n(C)c1=O)C(=O)c1ccccc1-2	18µM	0	0	0	?	0
COc1ccc(C2OC(=O)CC2C(=O)N2CCN(c3cc(Cl)ccc3C)CC2)cc1OC (configuration not stated)	?	0	0	0	21µM	0
CCC(NC(=O)Nc1ccc(OC)c(OC)c1)c1c(-n2cccc2)sc2c1CCN(C)C2 (configuration not stated)	?	-	?	-	?	0
CN(CC(=O)Nc1ccccc1Cl)C(=O)COC(=O)Cc1c(F)cccc1Cl	0	0	0	0	0	0
Cc1csc(NC(=O)c2ccc(S(=O)(=O)N3CCCC3)cc2)n1	0	0	0	0	?	0
CN(Cc1cnn(-c2ccccc2)c1)C(=O)c1ccc(S(=O)(=O)NCc2ccco2)cc1	?	-	0	0	0	0
CC1=CC(=O)C(C(C)=Nc2cccc(Cl)c2)C(=O)O1 (configuration not stated)	0	0	0	0	0	0
CCc1ccc(Nc2cc(C(=O)NCCCN3CCOCC3)c3ccccc3n2)cc1	?	0	0	0	?	7.1µM
Cc1ccc(F)cc1C(=O)N1CCCC(C)(C(=O)NS(=O)(=O)C2CC2)C1 (configuration not stated)	2.6µM	-	0	0	?	0
CCC(C)N(C(=O)Cn1nnc(-c2ccc(F)cc2)n1)C1CCS(=O)(=O)C1 (configuration not stated)	0	0	0	0	0	0
COc1ccc(CNC(=O)c2ccc(CN3C(=O)C(C)=C(c4ccc(C)cc4)S3(=O)=O)cc2)cc1	?	-	0	-	?	0
COCC(C)NC(C(=O)Nc1cccc(C(C)=O)c1)c1ccccc1 (configuration not stated)	0	0	0	0	0	0
CN1CCN(C2(CNC(=O)c3ccc(C(C)(C)C)cc3)CCCCC2)CC1	16µM	-	0	-	?	0
Cc1ccc(S(=O)(=O)N2C[C@@H](C)[C@]3(C2)[C@H](O)[C@H](OC(=O)NC2CC2)C[C@H]2C(=O)N(c4ccccc4)C(=O)[C@H]23)cc1	?	-	?	?	?	0
CC1=CC2=NC(=O)/C(=C\c3cccn3CCOc3cccc(C)c3)C(=N)N2O1	?	0	0	-56	0	0
O=C(CO)[C@@H](O)[C@H](O)[C@@H](O)C(=O)O	0	-	-	-	0	-
CCC(C)c1ccccc1NC(=O)Cc1coc2cc3c(cc12)CCC3 (configuration not stated)	18µM	0	?	0	?	0

Assay outcomes: PubChem BioAssay, National Center for Advancing Translational Sciences (NCATS)
